Measured values taken from ChEMBL document CHEMBL3433997, “St. Jude Leishmania screening dataset” (2016).

Columns and labels:
Assay type in all cases: functional
[1] = target: Solute carrier family 2, facilitated glucose transporter member 1 (Homo sapiens) (UniProt P11166); assay: ST_JUDE_LEISH: Cytotoxicity at 2uM final concentration against transgenic Leishmania Mexicana promastigotes LmGLUT1 that are glucose transport deficient and complemented with the human glucose transporter GLUT1. Activity is measured by DNA content using SYBR green in vitro
Solute carrier family 2, facilitated glucose transporter member 1 (Homo sapiens), sequence (P11166 whole entry): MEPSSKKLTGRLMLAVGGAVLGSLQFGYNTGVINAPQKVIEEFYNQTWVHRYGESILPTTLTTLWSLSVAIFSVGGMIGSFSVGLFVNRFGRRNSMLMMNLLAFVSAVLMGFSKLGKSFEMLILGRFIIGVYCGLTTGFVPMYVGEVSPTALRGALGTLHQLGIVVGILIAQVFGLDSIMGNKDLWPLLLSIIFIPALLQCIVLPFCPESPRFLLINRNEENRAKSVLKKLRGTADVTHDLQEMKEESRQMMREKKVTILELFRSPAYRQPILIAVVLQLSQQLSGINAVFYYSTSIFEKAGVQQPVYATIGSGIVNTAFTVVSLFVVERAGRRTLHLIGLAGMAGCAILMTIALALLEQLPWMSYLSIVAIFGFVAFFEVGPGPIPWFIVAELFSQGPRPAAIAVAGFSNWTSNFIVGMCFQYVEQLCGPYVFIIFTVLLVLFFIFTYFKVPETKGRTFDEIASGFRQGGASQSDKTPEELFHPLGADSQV

[2] = target: Hexose transporter 1 (Plasmodium falciparum) (UniProt O97467); assay: ST_JUDE_LEISH: Cytotoxicity at 2uM final concentration against transgenic Leishmania Mexicana promastigotes LmPfHT that are glucose transport deficient and complemented with the Plasmodium falciparum hexose transporter. Activity is measured by DNA content using SYBR green in vitro
[3] = target: Glucose transporter (Leishmania mexicana) (UniProt O61059); assay: ST_JUDE_LEISH: Cytotoxicity at 2uM final concentration against transgenic Leishmania Mexicana promastigotes LmGT2 that are glucose transport deficient and complemented with the L. Mexicana glucose transporter 2. Activity is measured by DNA content using SYBR green in vitro

Compound | inhibition [1] [%] | inhibition [2] [%] | inhibition [3] [%]
O=C(Nc1ccccc1O)c1ccc(S(=O)(=O)c2ccc(Cl)cc2)cc1 | 5.52 | 4.67 | 6.69
CNC(=O)c1cnc(Nc2ccc(N3CCOCC3)cc2)nc1Nc1cccc(O)c1 | 3.92 | 5.41 | -1.69
Cc1cc(CNCCCCCCCNCc2ccc(-c3ccccc3)cc2)ccc1O | 0.67 | 1.76 | 1.05
CCOc1cc(C(=O)Nc2ccc(-c3nc4ccccc4[nH]3)cc2)cc(OCC)c1OCC | 7.99 | 5.32 | 2.55
CNC(=O)COc1ccc(Nc2nnc(-c3ccc(C)c(S(=O)(=O)NCC4CCCO4)c3)c3ccccc23)cc1 (stereo not drawn) | 1.3 | 0.12 | -0.43
CN1CCC(N(Cc2ccc(-c3ccc(Cl)cc3)cc2)C(=O)Cn2c(CCc3cccc(F)c3F)cc(=O)c3ccccc32)CC1 | 8.97 | 3.73 | 8.07
COc1cc2ncnc(Nc3ccc(OCc4ccccc4Br)c(OC)c3)c2cc1OC | 1.37 | 0.69 | -0.16
COc1ccc(-c2ccc(NC(=O)c3ccc(C#N)cc3)cc2)cc1CN1CCCN(C)CC1 | 3.03 | 3.17 | -0.21
N#Cc1ccc(/C=C/C(=O)NCCCCCN2CCN(C(=O)Nc3ccc(Cl)c(C(F)(F)F)c3)CC2)cc1 | 5.8 | 4.08 | 1.97
CCOC(=O)c1nc2ccc(SC3CCCCC3)cn2c1Br | 1.75 | 0.06 | 5.65
Oc1ccc(CCNCCCCCCNCCc2ccc(-c3ccccc3)cc2)cc1O | 1.33 | 1.69 | 1.57
N=c1sc2ccccc2n1CC(O)c1ccc(Cl)c(Cl)c1 (stereo not drawn) | -1.41 | 1.26 | 0.57
CN(Cc1cccc(O)c1)C1CCN(c2cc(NC(=O)c3cccc(F)c3)ccn2)CC1 | 0.01 | 1.18 | 1.33
Nc1ccc(-c2cnc3[nH]cc(-c4ccc(C(=O)O)cc4)c3c2)cn1 | -0.33 | 0.34 | 1.27
CN1CCN(c2ccnc3ccc(NC(=O)Nc4c(Cl)cccc4Cl)cc23)CC1 | -2.39 | -2.3 | -1.19
CC1CCN(CCNC(=O)c2ccc3c(=O)n(Cc4ccc(Cl)cc4)c(=S)[nH]c3c2)CC1 | 1.28 | 2.93 | 1.91
